Measured values reported in the supplement of paper PMC13380429.

System: Vero E6 infected with SARS-CoV-2
Experiment: inhibition of SARS-CoV-2 cytopathic effect; higher = more antiviral protection, active = above 15
Conditions: 48 h

Measured: inhibition of SARS-CoV-2 cytopathic effect

CCCCOCCOc1nc(-c2ccc(C(=O)O)c(F)c2)sc1C
inactive: 1 nM -0.86% | 8.33 nM -0.63% | 100 nM -1.87% | 833.33 nM -1.76% | 10000 nM 2.1%

CC(=O)c1cc2c(o1)C(=O)c1ccccc1C2=O [napabucasin]
inactive: 1 nM 0.24% | 8.33 nM 1.91% | 100 nM 1.42% | 833.33 nM 7.16% | 10000 nM -36.6%

C[C@@H](O)[C@H]1C(=O)N2C(C(=O)O)=C(S[C@@H]3CN[C@H](C(=O)Nc4cccc(C(=O)O)c4)C3)[C@H](C)[C@H]12 [ertapenem]
inactive: 1 nM 0.22% | 8.33 nM 3.19% | 100 nM 1.71% | 833.33 nM 2.2% | 10000 nM 2.62%

Cc1nc(N)sc1CCN [amthamine]
inactive: 1 nM -1.84% | 8.33 nM -1.83% | 100 nM -2.06% | 833.33 nM 0.97% | 10000 nM 0.76%

COc1[nH]c2ccc(F)cc2c1C(=O)OCC1CCN(CCNS(C)(=O)=O)CC1
inactive: 1 nM 2% | 8.33 nM 2.46% | 100 nM 0.98% | 833.33 nM 0.39% | 10000 nM 1.56%

CN1CCC2=C(C1)C(c1ccccc1)c1ccccc12 (stereo not given) [phenindamine]
inactive: 1 nM -1.14% | 8.33 nM -0.54% | 100 nM 0.73% | 833.33 nM 2.57% | 10000 nM 1.5%

CCCCNc1ncc2c(-c3ccc(CN4CCN(C)CC4)cc3)cn([C@H]3CC[C@H](O)CC3)c2n1
inactive: 1 nM 1.92% | 8.33 nM 2.77% | 100 nM -0.22% | 833.33 nM -9.69% | 10000 nM 7.04%

CN1C(=O)C(Cc2c[nH]c3ccccc23)NC1=S (stereo not given) [necrostatin-1]
inactive: 1 nM 1.27% | 8.33 nM -1.34% | 100 nM 2.85% | 833.33 nM 1.03% | 10000 nM 1.43%

Oc1ccc(O)cc1 [hydroquinone]
inactive: 1 nM -0.8% | 8.33 nM 2.88% | 100 nM 1.25% | 833.33 nM 1.2% | 10000 nM 1.62%

Cc1ccc(-n2sc(=O)n(Cc3ccc(F)cc3)c2=O)cc1
inactive: 1 nM 1.81% | 8.33 nM -0.78% | 100 nM 0.17% | 833.33 nM -0.22% | 10000 nM -3.39%

COc1cc2nccc(Oc3ccc(NC(=O)C4(C(=O)Nc5ccc(F)cc5)CC4)cc3)c2cc1OC [cabozantinib]
inactive: 1 nM 1.77% | 8.33 nM 1.83% | 100 nM -0.89% | 833.33 nM -1.04% | 10000 nM -14.2%

CCc1nc(C(N)=O)c(Nc2ccc(N3CCC(N4CCN(C)CC4)CC3)c(OC)c2)nc1NC1CCOCC1 [gilteritinib]
inactive: 1 nM 0.28% | 8.33 nM 0.02% | 100 nM -2.49% | 833.33 nM -0.11% | 10000 nM 10.3%

Cn1nc(C(C)(C)C)cc1C(=O)N[C@@H](Cc1cccc(Cl)c1)C(=O)NCC#N [cathepsin-inhibitor-1]
inactive: 1 nM 0.51% | 8.33 nM 1.86% | 100 nM -0.47% | 833.33 nM -5.37% | 10000 nM -1.36%

N#C/C(=C1/SC[C@@H](c2ccc(Cl)cc2Cl)S1)n1ccnc1 [luliconazole]
inactive: 1 nM 1% | 8.33 nM 1.92% | 100 nM 2.17% | 833.33 nM 1.1% | 10000 nM 3.29%

CN(C)CCN(C)CCc1ccc(Cl)c(Cl)c1
inactive: 1 nM -3% | 8.33 nM -0.98% | 100 nM 1.41% | 833.33 nM -3.83% | 10000 nM -3.28%

c1ccc([C@@H]2C[C@H]2NC2CCNCC2)cc1
inactive: 1 nM -2.71% | 8.33 nM 1.14% | 100 nM 0.53% | 833.33 nM 1.44% | 10000 nM -2.6%

C=C1CC[C@H](O)C/C1=C/C=C1\CCC[C@]2(C)[C@@H]([C@H](C)CCCC(C)(C)O)CC[C@@H]12 [calcifediol]
inactive: 1 nM 0.8% | 8.33 nM -2.15% | 100 nM -3.43% | 833.33 nM -0.54% | 10000 nM 0.11%

CCOC(=O)N[C@@H]1CC[C@@H]2[C@@H](C1)C[C@H]1C(=O)O[C@H](C)[C@H]1[C@H]2/C=C/c1ccc(-c2cccc(F)c2)cn1 [vorapaxar]
inactive: 1 nM -1.52% | 8.33 nM -0.15% | 100 nM -0.3% | 833.33 nM -0.44% | 10000 nM 0.22%
